Measurements from PubChem BioAssay AID1159580 (chemical genetic matrix, 2015).
Out of some 5,500 compounds screened, about 2,000 (36%) were called active. Another 18% or so got no clear call; they are omitted. Rule as the data show it: active = normalized growth mostly below about 0.91 (no sharp cut-off); inconclusive = no clear call, values can overlap the other calls; inactive = mostly above about 0.92. This is one part of the list.

Test: chemical genetic growth profiling, strain panel (AID 1159580);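 also: tested at 20 µM; growth read once vehicle control cultures reached saturation at 30 °C; 1 = growth at the plate median or of vehicle wells; lower values mean less growth of the strain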
Details: growth OD

Measured: normalized growth

CN(Cc1cnc2nc(N)nc(N)c2n1)c1ccc(C(=O)NC(CCC(=O)O)C(=O)O)cc1 (stereo unspecified)
inactive: S. cerevisiae deletion strains, locus YKL160W, strain elf1, active compounds read low 0.94 | S. cerevisiae deletion strains, locus YKR001C, strain vps1, active compounds read low 0.953 | S. cerevisiae deletion strains, locus YKR026C, strain gcn3, active compounds read low 0.934 | S. cerevisiae deletion strains, locus YKR091W, strain srl3, active compounds read low 0.94 | S. cerevisiae deletion strains, locus YLL026W, active compounds read low 0.935 | S. cerevisiae deletion strains, locus YLL041C, strain sdh2, active compounds read low 0.955 | S. cerevisiae deletion strains, locus YLR027C, strain aat2, active compounds read low 0.94 | S. cerevisiae deletion strains, locus YLR039C, strain RIC1, active compounds read low 0.909 | S. cerevisiae deletion strains, locus YLR058C, strain SHM2, active compounds read low 0.99 | S. cerevisiae deletion strains, locus YLR102C, strain apc9, active compounds read low 0.993 | S. cerevisiae deletion strains, locus YLR258W, strain gsy2, active compounds read low 0.923 | S. cerevisiae deletion strains, locus YLR262C, strain YPT6 (second series), active compounds read low 0.952 | S. cerevisiae deletion strains, locus YLR262C, strain YPT6, active compounds read low 0.958 | S. cerevisiae deletion strains, locus YLR268W, strain sec22, active compounds read low 0.984 | S. cerevisiae deletion strains, locus YLR330W, strain CHS5, active compounds read low 0.973 | S. cerevisiae deletion strains, locus YLR342W, strain FKS1 (second series), active compounds read low 1.01 | S. cerevisiae deletion strains, locus YLR342W, strain FKS1, active compounds read low 0.928 | S. cerevisiae deletion strains, locus YLR357W, strain rsc2, active compounds read low 0.943 | S. cerevisiae deletion strains, locus YLR371W, strain rom2, active compounds read low 1.01 | S. cerevisiae deletion strains, locus YLR418C, strain cdc73, active compounds read low 0.96 | S. cerevisiae deletion strains, locus YML016C, strain PPZ1, active compounds read low 1.01 | S. cerevisiae deletion strains, locus YML032C, strain rad52, active compounds read low 0.986 | S. cerevisiae deletion strains, locus YML124C, strain tub3, active compounds read low 0.974 | S. cerevisiae deletion strains, locus YMR078C, strain ctf18, active compounds read low 0.986 | S. cerevisiae deletion strains, locus YMR125W, strain sto1, active compounds read low 0.95 | S. cerevisiae deletion strains, locus YMR129W, active compounds read low 0.948 | S. cerevisiae deletion strains, locus YMR205C, strain PFK2, active compounds read low 0.948 | S. cerevisiae deletion strains, locus YMR223W, strain ubp8, active compounds read low 0.953 | S. cerevisiae deletion strains, locus YMR263W, strain SAP30, active compounds read low 0.987 | S. cerevisiae deletion strains, locus YMR307W, strain GAS1, active compounds read low 1.02 | S. cerevisiae deletion strains, locus YNL067W, strain RPL9B, active compounds read low 0.963 | S. cerevisiae deletion strains, locus YNL071W, strain lat1, active compounds read low 0.961 | S. cerevisiae deletion strains, locus YNL153C, strain GIM3, active compounds read low 0.974 | S. cerevisiae deletion strains, locus YNL175C, strain NOP13, active compounds read low 0.975 | S. cerevisiae deletion strains, locus YNL197C, strain WHI3, active compounds read low 0.976 | S. cerevisiae deletion strains, locus YNL224C, strain SQS1, active compounds read low 0.977 | S. cerevisiae deletion strains, locus YNL233W, strain BNI4, active compounds read low 0.98 | S. cerevisiae deletion strains, locus YNL248C, strain rpa49, active compounds read low 0.925 | S. cerevisiae deletion strains, locus YNL307C, strain MCK1, active compounds read low 1.01 | S. cerevisiae deletion strains, locus YNL322C, strain KRE1, active compounds read low 0.971 | S. cerevisiae deletion strains, locus YNR049C, strain mso1, active compounds read low 0.921 | S. cerevisiae deletion strains, locus YNR052C, strain pop2, active compounds read low 0.951 | S. cerevisiae deletion strains, locus YOL012C, strain htz1 1.38 | S. cerevisiae deletion strains, locus YOL147C, strain pex11, active compounds read low 0.982 | S. cerevisiae deletion strains, locus YOR001W, strain rrp6, active compounds read low 0.929 | S. cerevisiae deletion strains, locus YOR061W, strain CKA2, active compounds read low 0.99 | S. cerevisiae deletion strains, locus YOR069W, strain VPS5, active compounds read low 0.987 | S. cerevisiae deletion strains, locus YOR070C, strain gyp1, active compounds read low 0.934 | S. cerevisiae deletion strains, locus YOR083W, strain WHI5 (second series), active compounds read low 0.984 | S. cerevisiae deletion strains, locus YOR083W, strain WHI5, active compounds read low 0.908 | S. cerevisiae deletion strains, locus YOR136W, strain idh2, active compounds read low 0.995 | S. cerevisiae deletion strains, locus YOR144C, strain elg1, active compounds read low 0.975 | S. cerevisiae deletion strains, locus YOR184W, strain ser1, active compounds read low 0.968 | S. cerevisiae deletion strains, locus YOR270C, strain vph1, active compounds read low 0.957 | S. cerevisiae deletion strains, locus YOR316C, strain cot1, active compounds read low 0.984 | S. cerevisiae deletion strains, locus YPL051W, strain arl3, active compounds read low 0.984 | S. cerevisiae deletion strains, locus YPL078C, strain atp4, active compounds read low 0.947 | S. cerevisiae deletion strains, locus YPL106C, strain sse1, active compounds read low 0.947 | S. cerevisiae deletion strains, locus YPL240C, strain hsp82, active compounds read low 0.957 | S. cerevisiae deletion strains, locus YPR119W, strain clb2, active compounds read low 0.989 | S. cerevisiae deletion strains, locus YPR163C, strain tif3, active compounds read low 0.985 | S. cerevisiae deletion strains, locus YPR167C, strain met16, active compounds read low 0.975 | S. cerevisiae deletion strains, strain wtn01, active compounds read low 0.97 | S. cerevisiae strains, strain wild type, active compounds read low 0.973
active: S. cerevisiae deletion strains, locus YJR066W, strain TOR1, active compounds read low 0.0866 | S. cerevisiae deletion strains, locus YKL009W, strain mrt4, active compounds read low 0.527 | S. cerevisiae deletion strains, locus YKL068W, active compounds read low 0.513 | S. cerevisiae deletion strains, locus YKL085W, strain MDH1 (second series), active compounds read low 0.311 | S. cerevisiae deletion strains, locus YKL085W, strain MDH1, active compounds read low 0.311 | S. cerevisiae deletion strains, locus YLL001W, strain dnm1, active compounds read low 0.873 | S. cerevisiae deletion strains, locus YLR113W, strain HOG1, active compounds read low 0.247 | S. cerevisiae deletion strains, locus YLR221C, strain rsa3, active compounds read low 0.816 | S. cerevisiae deletion strains, locus YLR320W, strain mms22, active compounds read low 0.789 | S. cerevisiae deletion strains, locus YLR370C, strain arc18, active compounds read low 0.877 | S. cerevisiae deletion strains, locus YLR384C, strain iki3, active compounds read low 0.88 | S. cerevisiae deletion strains, locus YML120C, strain ndi1, active compounds read low 0.813 | S. cerevisiae deletion strains, locus YMR058W, strain fet3, active compounds read low 0.893 | S. cerevisiae deletion strains, locus YMR231W, strain pep5, active compounds read low 0.923 | S. cerevisiae deletion strains, locus YNL183C, strain NPR1, active compounds read low 0.112 | S. cerevisiae deletion strains, locus YNL209W, strain ssb2, active compounds read low 0.913 | S. cerevisiae deletion strains, locus YNL250W, strain rad50, active compounds read low 0.195 | S. cerevisiae deletion strains, locus YNL271C, strain bni1, active compounds read low 0.291 | S. cerevisiae deletion strains, locus YNL298W, strain CLA4, active compounds read low 0.385 | S. cerevisiae deletion strains, locus YNL322C, strain KRE1 (second series), active compounds read low 0.512 | S. cerevisiae deletion strains, locus YOR080W, strain dia2, active compounds read low 0.902 | S. cerevisiae deletion strains, locus YOR106W, strain vam3, active compounds read low 0.801 | S. cerevisiae deletion strains, locus YOR231W, strain MKK1, active compounds read low 0.193 | S. cerevisiae deletion strains, locus YOR265W, strain rbl2, active compounds read low 0.911 | S. cerevisiae deletion strains, locus YOR290C, strain snf2, active compounds read low 0.845 | S. cerevisiae deletion strains, locus YPL256C, strain CLN2, active compounds read low 0.227 | S. cerevisiae deletion strains, locus YPR141C, strain kar3, active compounds read low 0.345
